Results from the supplement of paper PMC3334620.
Over roughly 33,000 sequences, “E-score (-0.5 to 0.5)” has its median near -0.053; the highest 2% begin near 0.37. What follows is part of a selection rich in the highest values, with near analogues and random picks from the rest.

Molecular target: Hap1 (UniProt P0CE41)
Assay: PBM E-score (8-mer binding enrichment) (E-score (-0.5 to 0.5)); higher = stronger / more preferred TF binding
Details: protein concentration: 200 nM; construct: GST-DNA-binding domain
Protocol: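 Universal 'all 10-mer' protein binding microarrays (Agilent AMADID 015681) probed with GST-tagged S. cerevisiae TFs (full-length or DBD) made by in vitro transcription/translation (PURExpress), about 100-200 nM. Bound TF was detected with fluorescent anti-GST. Each ungapped 8-mer (which stands for itself and its reverse complement) is scored by the PBM enrichment score (E-score), a modified Wilcoxon-Mann-Whitney statistic from -0.5 to +0.5, computed with the Universal PBM Analysis Suite. Scale: above 0.35 generally sequence-specific binding.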

Sequence of UniProt P0CE41 (P0CE41 whole entry): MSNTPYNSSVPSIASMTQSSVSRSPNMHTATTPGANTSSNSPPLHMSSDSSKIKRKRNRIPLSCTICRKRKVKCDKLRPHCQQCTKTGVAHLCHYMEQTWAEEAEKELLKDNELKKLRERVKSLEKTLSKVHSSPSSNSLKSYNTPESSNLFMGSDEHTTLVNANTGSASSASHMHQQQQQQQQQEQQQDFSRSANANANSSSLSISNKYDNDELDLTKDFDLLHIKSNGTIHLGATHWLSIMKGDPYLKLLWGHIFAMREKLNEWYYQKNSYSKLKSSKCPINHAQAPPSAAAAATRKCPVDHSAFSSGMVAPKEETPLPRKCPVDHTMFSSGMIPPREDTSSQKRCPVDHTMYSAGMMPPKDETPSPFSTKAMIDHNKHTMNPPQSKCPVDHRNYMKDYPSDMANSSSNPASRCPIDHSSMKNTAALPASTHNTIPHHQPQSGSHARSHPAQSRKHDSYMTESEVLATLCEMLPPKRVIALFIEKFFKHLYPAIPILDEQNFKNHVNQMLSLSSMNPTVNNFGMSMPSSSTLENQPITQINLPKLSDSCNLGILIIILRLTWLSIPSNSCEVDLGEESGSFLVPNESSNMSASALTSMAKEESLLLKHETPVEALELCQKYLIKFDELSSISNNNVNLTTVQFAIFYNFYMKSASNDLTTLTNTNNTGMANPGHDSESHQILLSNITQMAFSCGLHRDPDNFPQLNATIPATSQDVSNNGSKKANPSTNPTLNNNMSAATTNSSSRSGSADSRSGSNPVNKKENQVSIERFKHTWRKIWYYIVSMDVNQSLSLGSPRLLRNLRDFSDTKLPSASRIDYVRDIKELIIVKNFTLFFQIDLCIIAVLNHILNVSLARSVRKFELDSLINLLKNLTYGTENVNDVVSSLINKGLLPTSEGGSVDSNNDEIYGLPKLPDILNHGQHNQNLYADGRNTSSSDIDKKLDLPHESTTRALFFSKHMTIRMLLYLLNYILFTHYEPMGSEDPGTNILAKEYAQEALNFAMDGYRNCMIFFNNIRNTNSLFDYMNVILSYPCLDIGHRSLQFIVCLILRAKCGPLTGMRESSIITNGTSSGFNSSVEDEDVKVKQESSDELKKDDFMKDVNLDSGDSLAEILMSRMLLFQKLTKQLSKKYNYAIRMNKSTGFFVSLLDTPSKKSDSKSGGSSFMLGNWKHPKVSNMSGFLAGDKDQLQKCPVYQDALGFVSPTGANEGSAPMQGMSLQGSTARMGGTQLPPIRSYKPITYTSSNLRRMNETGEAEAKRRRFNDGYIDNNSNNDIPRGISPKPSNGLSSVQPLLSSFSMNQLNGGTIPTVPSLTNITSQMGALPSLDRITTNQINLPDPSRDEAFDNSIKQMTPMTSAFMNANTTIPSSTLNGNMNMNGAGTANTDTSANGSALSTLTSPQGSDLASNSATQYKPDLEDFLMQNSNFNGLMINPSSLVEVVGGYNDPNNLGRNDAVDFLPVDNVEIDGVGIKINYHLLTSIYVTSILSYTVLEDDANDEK

Sequence	PBM E-score
CACAATGC	-0.0342
AGTCCGAA	0.416
GACCGAAC	0.347
ACGAAATC	0.0404
ATCCACGC	-0.239
GAAACGGA	0.277
ATACCCTA	-0.203
GCCGGACA	0.423
ATCGGGCG	0.36
CGCCCGAG	0.396
ACCCCGAT	0.416
CGGTTTTA	0.433
TGAAGGCA	-0.35
GCGGACGA	0.366
GTCTTACA	-0.195
ACGAGCCG	0.0797
AGGAACTA	-0.0416
CAGACCGA	0.278
CCCGGATA	0.325
CGGAAGTA	0.38
CCATTCAA	-0.16
GAATCCGC	0.179
CCAGACGA	-0.0873
AGGACGAA	0.128
ATAACCGC	0.157

Sequence	PBM E-score
GGGAATAA	0.396
TGCCGTAA	0.0155
ACGAAAAC	0.124
AGGCAATA	-0.181
CTAGCCGA	0.25
ACCGGGAA	0.35
GCCGCCGA	0.26
CCCGCCGA	0.323
ACCCGATC	0.244
AGTGCACT	-0.0451
GGTAACAA	0.13
ATCTCTAC	-0.223
CAGAGATA	-0.182
CCGAGCCA	0.347
AGTAGCCC	0.0495
GCCGCTTA	0.073
TACCCCGA	0.398
GTCCCCGA	0.269
ATTCGGCA	0.224
CGCCGGGC	0.332
CGGGCATA	0.386
GACCCCGC	0.134
AAATACGA	-0.0883
CGCGGATC	0.172
ATCATCGC	0.0926

Sequence	PBM E-score
CCGGCGGA	0.421
AACGGGTG	0.29
GGTTCCGA	0.279
ATTCTGGC	-0.0263
AGTCCGTG	0.299
AAATCCTT	0.0613
CATCCGGG	0.278
ACCGGGCA	0.288
ACTCCTAT	-0.141
GGTTTTAA	0.334
CGATATCC	0.375
AACGGTCA	0.246
CCCGGTAA	0.387
GAAAAGTA	-0.0758
AGGGGCGG	0.235
AGCCGATG	0.233
CTACATGA	-0.187
GAGAGATA	0.0119
CACTGACG	-0.147
ATTCCGTC	0.213
AGATATCC	0.192
GTCGAAAA	-0.0295
CGTCGGAG	0.313
CCCCCGAG	0.308
AAACCCCA	-0.134

Sequence	PBM E-score
GCCGGGCC	0.221
CTACCGCA	0.108
ACACTCAG	-0.208
CGGAAAAC	0.346
GCACCGGA	0.353
AGGAATGC	-0.253
GTGGCGGA	0.136
GCTCCTAC	-0.0888
GAAGACTA	-0.0051
CCCGGGCG	0.383
AGCTCGAC	-0.227
CGACTTAA	-0.169
AAGCCGAG	0.372
CGGTGTTC	0.235
AGCATATG	-0.278
CCGCCCGC	0.3
AACGGACC	0.327
GCTCGGAC	0.403
ATTCAAAG	-0.213
ACACCTTC	0.105
TCGGAACA	0.349
CACCGATA	0.375
AATCGCCT	0.0771
ACGGCCCT	-0.0855
TGGATGAA	-0.183

Sequence	PBM E-score
ATCAACAC	-0.154
AATCGGAA	0.364
AACCGGGG	0.301
CCAGACCA	-0.187
ACTGGGGA	-0.016
GACGGTAC	0.142
CCAATCTC	0.00791
ACGGGTTA	0.0135
CTGTCCGA	0.317
CGCACACA	-0.0394
TGGTACAA	-0.376
GCCGTTAA	0.346
CGCCGGTC	0.295
TCACGGGA	0.0121
ATTCCCGC	0.318
CAATCGGA	0.394
CATTAACC	0.0537
ACCGGCGC	0.267
AACCTGTG	-0.315
ACCGGACA	0.411
ACATCGCA	-0.0398
CTTCTAGA	-0.156
CGCGGGCA	0.256
CGGAATTC	0.319
CGGACGAG	0.387

Sequence	PBM E-score
AGACAAAC	-0.0936
GGATCGAA	0.168
TCGAGAAA	-0.271
AACTAACA	-0.0716
AAATTCTA	-0.166
AACTATGG	-0.0562
CGGATAAG	0.31
CGGATATA	0.482
CCGAAAGC	0.369
CATCCGGC	0.342
TCCCCGGA	0.377
ATGTGGAC	-0.149
GCATCGGC	0.225
CGCATGGC	0.184
CAGTCCGG	0.364
AGGACGAG	-0.282
AACAAAGT	0.00728
AGCCCGAG	0.208
AGGAGGTA	-0.044
GTCCGGTA	0.419
ACGATAGC	0.0603
CCGGTATA	0.425
ACTTTATG	-0.17
TACCGGAA	0.442
AGCCCCCG	0.185

Sequence	PBM E-score
GCCTGGAA	-0.233
GTTCCCTA	-0.0618
AGCCGGAG	0.404
AGCCGAGA	0.267
GCATAGAC	-0.19
ACTAGGTC	-0.0578
ACGGAACA	0.241
CCGGGGGA	0.343
CACCGGAG	0.341
AGGCGCCC	-0.0775
AGTATGCC	0.0174
CACGCCGA	0.169
GAGGCATA	0.00364
AAGTCCGG	0.47
ATAACCGA	0.386
GTCACGGA	0.371
ACCGGGGC	0.291
AACGGAAA	0.385
CACGATAG	-0.138
CGACCGAC	0.301
AGGCCCGA	0.279
CCCCGGCC	0.348
